Test results from PubChem BioAssay (Tox21).
Results filed as inconclusive are left out. A number with no mark means an inactive call. The source made the active and inactive calls. Unless noted, calls follow the shape of the full dose curve.

Test system: not listed separately
Experiment: qHTS assay to identify small molecule agonists of the estrogen related receptor (ERR) signaling pathway (AID 1224820; active = well fitted activation curve with a large enough effect in the repeat runs; also: potency is read from the fitted curve at half-maximal effect)
Conditions: ERR reporter cell line, luciferase agonist mode; series mostly up to 46.1 µM; activation: at the top concentration
How it was run: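 Luminescence readout (One-Glo, 30 min RT) from NTP-supplied ERR cell line exposed to compounds for 18 h at 37 C. Cells seeded 2,000 per well and pre-incubated 6 h before pin-tool compound transfer.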
% is scaled to controls: 0 for no effect and ±100 for the full control effect.

Compound | activation [%] | Potency
CCOC(=O)C(C)Oc1cccc2c(=O)n(CC(=O)Nc3ccc4c(c3)OCCO4)ccc12 (stereo not drawn) | -3.77 | 
CCCCC#Cc1nc(NC)c2ncn([C@@H]3O[C@H](CO)[C@@H](O)C3O)c2n1 (stereo partly drawn) | -10.6 | 
CNCCC=C1c2ccccc2CCc2ccccc21 | 11.5 | 
CCCCCC[C@@H]([C@@H](C)O)n1cnc2c(N)ncnc21 | -19.5 | 
O=c1cc(-c2ccccc2F)[nH]c2cc3c(cc12)OCO3 | 13.7 | 
NC(=O)C1=CN(C2OC(COP(=O)(O)OP(=O)(O)OC[C@H]3O[C@@H](n4cnc5c(N)ncnc54)[C@H](OP(=O)(O)O)C3O)C(O)C2O)C=CC1 (stereo partly drawn) | 18.7 | 
COc1ccc2c(c1)CCC1C2CC[C@@]2(C)C1CC[C@@H]2NCCCCCCN1C(=O)CCC1=O (stereo partly drawn) | -22.5 | 
Nc1nc(OCc2ccccc2)c2[nH]cnc2n1 | -5.93 | 
Nc1ncnc2c1ncn2C1CCCC1 | -9.84 | 
CN[C@H](CC(=O)O)C(=O)O | 16 | 
CC(C)Cc1ccc([C@H](C)C(=O)O)cc1 | 3.94 | 
CN1CCc2cc(NC(=O)Nc3cccnc3)ccc21 |  | 9.08 µM (active)
N#C/C(=C\c1ccc(O)c(O)c1)C(=O)NCCc1ccccc1 | 9.91 | 
C[C@H]1CC2C3CCC4=CC(=O)C=C[C@]4(C)[C@@]3(Cl)[C@@H](O)C[C@]2(C)[C@@]1(O)C(=O)CO (stereo partly drawn) | -6.84 | 
CC(C)[C@@H]1CC[C@@H](C)C[C@@H]1P(=O)(c1ccccc1)c1ccccc1 | -0.489 | 
C=C1C[C@@]23CC[C@H]4[C@@](C)(CCC[C@@]4(C)C(=O)O)[C@@H]2CC[C@]1(O)C3 | 3.82 | 
CO/N=C(\C(=O)N[C@@H]1C(=O)N2C(C(=O)O)=C(COC(C)=O)CS[C@H]12)c1csc(N)n1 (stereo in doubt) | 16 | 
Nc1ncnc2c1nc(Sc1ccc(Cl)cc1)n2[C@H]1OC2COP(=O)(O)O[C@@H]2C1O (stereo partly drawn) | 6.26 | 
Cc1cc(NC(=O)Nc2ccc3c(ccn3C)c2)sn1 |  | 10.2 µM (active)

Test system: estrogen-related receptor alpha (ERRalpha) with PGC-1alpha coactivator, human
Experiment: qHTS assay to identify small molecule antagonists of the estrogen related receptor signaling pathway with the pleiotropic PPARgamma coactivator (PGC) (AID 1224821);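 also: lower luminescence signal means antagonism of PGC/ERR signalling; nearly all actives have a fitted effect of over 50% in size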
Conditions: ERR/PGC reporter cell line, luciferase, antagonist mode; series mostly up to 46.1 µM; activity change, negative = inhibition: at the top concentration
How it was run: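 PGC/ERR reporter cells; 6 h pre-incubation 37 C/5% CO2; pin-tool compound in DMSO, 18 h 37 C; One-Glo added, 30 min RT; luminescence read. qHTS antagonist mode.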

Compound | activity change, negative = inhibition
CCOC(=O)C(C)Oc1cccc2c(=O)n(CC(=O)Nc3ccc4c(c3)OCCO4)ccc12 (stereo not drawn) | 101%
CCCCC#Cc1nc(NC)c2ncn([C@@H]3O[C@H](CO)[C@@H](O)C3O)c2n1 (stereo partly drawn) | 120%
CNCCC=C1c2ccccc2CCc2ccccc21 | 112%
CCCOC(=O)c1ccc(O)cc1 | 3.06% [at 92.2 µM]
CCCCCC[C@@H]([C@@H](C)O)n1cnc2c(N)ncnc21 | 82.5%
O=c1cc(-c2ccccc2F)[nH]c2cc3c(cc12)OCO3 | 94.4%
NC(=O)C1=CN(C2OC(COP(=O)(O)OP(=O)(O)OC[C@H]3O[C@@H](n4cnc5c(N)ncnc54)[C@H](OP(=O)(O)O)C3O)C(O)C2O)C=CC1 (stereo partly drawn) | 144%
COc1ccc2c(c1)CCC1C2CC[C@@]2(C)C1CC[C@@H]2NCCCCCCN1C(=O)CCC1=O (stereo partly drawn) | 145%
Nc1nc(OCc2ccccc2)c2[nH]cnc2n1 | 34.3%
Nc1ncnc2c1ncn2C1CCCC1 | -9.84%
CN[C@H](CC(=O)O)C(=O)O | -1.87%
CC(C)Cc1ccc([C@H](C)C(=O)O)cc1 | -6.46%
CN1CCc2cc(NC(=O)Nc3cccnc3)ccc21 | 107%
N#C/C(=C\c1ccc(O)c(O)c1)C(=O)NCCc1ccccc1 | 111%
C[C@H]1CC2C3CCC4=CC(=O)C=C[C@]4(C)[C@@]3(Cl)[C@@H](O)C[C@]2(C)[C@@]1(O)C(=O)CO (stereo partly drawn) | 4.73%
CC(C)[C@@H]1CC[C@@H](C)C[C@@H]1P(=O)(c1ccccc1)c1ccccc1 | -14.9%
C=C1C[C@@]23CC[C@H]4[C@@](C)(CCC[C@@]4(C)C(=O)O)[C@@H]2CC[C@]1(O)C3 | 1.4%
Nc1ncnc2c1nc(Sc1ccc(Cl)cc1)n2[C@H]1OC2COP(=O)(O)O[C@@H]2C1O (stereo partly drawn) | 103%
Cc1cc(NC(=O)Nc2ccc3c(ccn3C)c2)sn1 | 115%
